This note sets out measurements from PubChem BioAssay (NCATS).

A short description of assay [1]: qHTS for Inhibitors of the Aldehyde Dehydrogenase Family (ALDH1A2, ALDH1A3, ALDH2, ALDH3A1) (AID 2061307). Also: nearly all actives have a fitted effect of over 50% in size. As to Potency: test system not described further here; potency is read from the fitted curve at half-maximal effect. To be noted: ALDH inhibition qHTS; series mostly up to 50.3 µM. For orientation: Quantitative high-throughput screening tests each substance at several concentrations.
For assay [2], the target named is Aldehyde dehydrogenase, mitochondrial (Homo sapiens) (UniProt P05091). In words: qHTS for Inhibitors of the Aldehyde Dehydrogenase Family (ALDH2) Primary screen (AID 2061308). Also: nearly all actives have a fitted effect of over 55% in size. Also: potency is read from the fitted curve at half-maximal effect. To be noted: ALDH2 enzyme inhibition qHTS, 1536-well; series mostly up to 56 µM.
In assay [3] the target is Retinaldehyde dehydrogenase 3 (Homo sapiens) (UniProt P47895). Nature of the assay: qHTS for Inhibitors of the Aldehyde Dehydrogenase Family (ALDH1A3) Confirmatory screens (AID 2061311). Also: potency is read from the fitted curve at half-maximal effect; nearly all actives have a fitted effect of over 60% in size. The following applies: ALDH inhibition qHTS; series mostly up to 46 µM.
Assay [4] concerns the target Retinal dehydrogenase 2 (Homo sapiens) (UniProt O94788). In words: qHTS for Inhibitors of the Aldehyde Dehydrogenase Family (ALDH1A2) Confirmation screens (AID 2061314). Also: nearly all actives have a fitted effect of over 65% in size. Also: potency is read from the fitted curve at half-maximal effect. To be noted: ALDH1A2 enzyme inhibition qHTS confirmation; series mostly up to 45.9 µM.
For assay [5], the target named is Aldehyde dehydrogenase 1A1 (Homo sapiens) (UniProt P00352). Nature of the assay: qHTS for Inhibitors of the Aldehyde Dehydrogenase Family (ALDH1A1) Confirmatory screens (AID 2061316). Also: potency is read from the fitted curve at half-maximal effect; nearly all actives have a fitted effect of over 65% in size. The following applies: ALDH inhibition qHTS; series mostly up to 47.3 µM.
A short description of assay [6]: BET inhibitor-based combinations targeting novel dependencies in MECOM-rearranged (r) AML: SET-2 cell line (AID 2202231). Also: potency is read from the fitted curve at half-maximal effect; nearly all actives have a fitted effect of over 35% in size. The following applies: SET-2 AML cells viability, CellTiter-Glo luminescence, 48 h; viability: active compounds read low, concentration not given here. The method, boiled down:
(§1)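 AML cell lines seeded at 500 cells/well, treated with 11-point dose curves for 48 h. Viability by CellTiter-Glo luminescence, normalised to DMSO and empty wells; activity expressed as AUC and per-cell-line Z-transformed AUC.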
(Cellular ATP, detected with luciferase, serves as a proxy for viable cell number.)

A short description of assay [7]: BET inhibitor-based combinations targeting novel dependencies in MECOM-rearranged (r) AML: MV-4-11 cell line (AID 2202233). Also: potency is read from the fitted curve at half-maximal effect; nearly all actives have a fitted effect of over 45% in size. To be noted: MV-4-11 AML viability, CellTiter-Glo luminescence, 48 h; series mostly up to 46 µM. The method, boiled down:
(§2)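 Cells at 500/well were exposed for 48 hr to MIPE v5.0 drugs as 11-point dose curves. Viability was read by CellTiter-Glo luminescence and normalized to DMSO and empty-well controls. Activity was expressed as AUC and per-cell-line Z-AUC.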

Assay [8] in a line: BET inhibitor-based combinations targeting novel dependencies in MECOM-rearranged (r) AML: HNT-34 cell line (AID 2202234). Also: potency is read from the fitted curve at half-maximal effect; nearly all actives have a fitted effect of over 35% in size. To be noted: HNT-34 AML viability, CellTiter-Glo luminescence, 48 h; series mostly up to 46 µM. The method, boiled down:
as §2

Assay [9] can be described thus: BET inhibitor-based combinations targeting novel dependencies in MECOM-rearranged (r) AML: UCSD-AML1 cell line (AID 2202235). Also: potency is read from the fitted curve at half-maximal effect; nearly all actives have a fitted effect of over 40% in size. The following applies: UCSD-AML1 AML cells viability, CellTiter-Glo, 48 h; series mostly up to 46 µM. The method, boiled down: as §2
Assay [10] is described as follows: BET inhibitor-based combinations targeting novel dependencies in MECOM-rearranged (r) AML: AML-191 cell line (AID 2202236; also: potency is read from the fitted curve at half-maximal effect; nearly all actives have a fitted effect of over 35% in size). The following applies: AML-191 viability, CellTiter-Glo luminescence, 48 h; series mostly up to 46 µM. In outline:
as §1

A short description of assay [11]: BET inhibitor-based combinations targeting novel dependencies in MECOM-rearranged (r) AML: AML-194 cell line (AID 2202237; also: potency is read from the fitted curve at half-maximal effect; nearly all actives have a fitted effect of over 40% in size). The following applies: AML-194 (MECOM-r AML) viability, CellTiter-Glo, 48 h; series mostly up to 46 µM. In outline:
as §1

For assay [12], the target named is Retinaldehyde dehydrogenase 3 (Homo sapiens) (UniProt P47895). Nature of the assay: qHTS for Inhibitors of the Aldehyde Dehydrogenase Family (ALDH1A3) Primary screen (AID 2061315). To be noted: ALDH inhibition qHTS; series mostly up to 56 µM.

SMILES strings stand for the structures. Inconclusive results are not listed. Activity calls are given as the source filed them. Calls follow the shape of the dose curve; as a rule, active = well fitted curve in the direction sought with a large enough effect; inconclusive = small, poorly fitted or top-dose-only effect, or another doubt; inactive = no such curve, though single readings can be large; an effect the other way counts as inactive or inconclusive.

For `Oc1ccc(CNc2cc(C(F)(F)F)ccn2)c2cccnc12`, the Potency in [1] was 20.1 µM (active); in assay [3], 5.65 µM (active); in [4], 7.12 µM (active); in assay [5], 11.3 µM (active). For the same compound, the Potency entry in [2] is “inactive”.
With `Nc1nccc(-c2c(-c3ccc(F)cc3)ncn2C2CCCCC2)n1`, the Potency in assay [6] was 20.9 µM (active); in assay [7], 16.6 µM (active); in assay [8], 20.9 µM (active).
Take `Cc1ccc(S(=O)(=O)Nc2cc(C(F)(F)F)ccc2C(=O)Nc2nc(-c3ccccc3)cs2)cc1`: the Potency was 14.8 µM (active) in assay [6]; 8.33 µM (active) in [7]; 7.42 µM (active) in assay [8]; 8.33 µM (active) in assay [9]; 5.9 µM (active) in assay [10]; 9.34 µM (active) in assay [11].
Consider `O=C(NCCCCc1ccccc1)C1CCN(c2nc(-c3ccc(Br)cc3)cs2)CC1`, for which the Potency in [1] was 3.57 µM (active); in assay [5], 8.96 µM (active). Further, the Potency entry in assay [2], in [4] and in assay [12] was “inactive” in each case.
Consider `COc1ccc(C2c3c(ncn(CCN4CCOCC4)c3=N)Oc3ccc4ccccc4c32)cc1OC` (stereo unspecified), for which the Potency result in assay [1], in assay [2] and in assay [12] was “inactive” in each case.
As for `COc1cc(/C=C2\C(=O)Nc3ccccc32)ccc1O`, the Potency result in assay [1], in [2] and in assay [12] was “inactive” each time.
For the compound `N#Cc1c(-c2ccc(Br)cc2)no[n+]1[O-]`, the Potency in assay [1] is 7.98 µM (active); in assay [2], 7.94 µM (active); in assay [4], 7.12 µM (active). Further, the Potency entry in assay [12] is “inactive”.
Consider `Cc1cc(C)nc(NC(=S)N2CC3CN(c4ncc(C(F)(F)F)cc4Cl)CC3C2)c1` (stereo unspecified), for which the Potency entry in [1] and in assay [4] was “inactive” in each case. In addition, the Potency is 2.51 µM (active) in assay [2] and 12.7 µM (active) in [5].
Regarding `COc1ccc(C2=Nn3c(nnc3-c3cc(OC)ccc3OC)SC2)cc1`, the Potency was 20 µM (active) in assay [1] and 14.2 µM (active) in [5]. Further, the Potency result in assay [2], in assay [4] and in [12] was “inactive” in each case.
With `Fc1cnc(-c2ccccc2C(F)F)nc1NCC1CCN(c2cnccn2)CC1`, the Potency result in assay [1], in [2] and in assay [12] was “inactive” in each case.
